From PubChem BioAssay
Ins promoter up: MIN6 insulin promoter up-regulation; MIN6 insulin promoter-GFP reporter, high-content imaging; hits give high values; AID 1625; z-score at 5 µM; hit rate 0.3% among 190,000;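 active = z-score above 3 at 5 µM with at least 500 cells counted in the well; inconclusive = wells under 500 cells, flagged as cytotoxic or low count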
HCT116 bCat-KO: beta-catenin-lacking colon tumor cell growth suppression. HCT116 beta-catenin knockout viability, CellTiter-Glo, 60 h; hits give low values. viability, % at 10 µM. hit rate 1.5% among 140,000;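 active = viability at or under a set limit, the compound median less 4 SD, cut at about 6% in these data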;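 note: 0% = Hyamine 1622 control at 20 µM and 100% = untreated cell control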
Insulin prom inh: TRM-6 insulin promoter activity inhibition. hit rate 0.9% among 130,000. TRM-6 cells (human fetal islet line), insulin promoter-eGFP reporter, imaging; reporter expression induced with tamoxifen. AID 1273. inhibition, % at 2 µM;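 active = inhibition above the mean plus 3 SD, with well images judged a real hit on visual review, cut at about 60% in these data, passing the limit was not always enough; inconclusive = inhibition over the cutoff but images rejected on review; inactive = inhibition not above the cutoff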
Lmaj promast: reduces viability of Leishmania major promastigotes. resazurin fluorescence viability. inhibition, % at 10 µM. hit rate 9% among 200,000; in the data active = inhibition above about 50%;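 note: promastigotes grown with compound for 44 hours at 28 °C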
HCT116 PTEN-null: suppresses growth of cells with PTEN deletion | HCT116 PTEN-null viability, CellTiter-Glo, 60 h; hits give low values | viability, % at 10 µM | hit rate 1.2% among 140,000;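 active = viability at or below a set limit, 4 SD under the median of all tested compounds, cut at about 3.7% in these data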;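 note: PTEN knockout HCT116 line with beta catenin targeted HCT116 as companion control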
Autophagy mod: modulators of autophagy. MEF GFP-LC3 puncta imaging; test concentration mostly 10 µM. calls only at 10 µM (by protocol). hit rate 0.98% among 190,000. AID 463193;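 active = percentage of spot-positive cells more than 3 SD above its plate mean, without a fluorescence outlier flag or 80% toxicity; inconclusive = no clear call, values can overlap the other calls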;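 note: spot-positive cell cutoff set from DMSO-treated cells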
Starred values were filed as active, the others as inactive; i = inactive; u = inconclusive; x = no result given; + = active, no number. Only some compounds are listed: those with a hit (about 9.6% of all), similar ones and a draw of the others.

SMILES | Ins promoter up | HCT116 bCat-KO | Insulin prom inh | Lmaj promast | HCT116 PTEN-null | Autophagy mod
OCCNCc1ccc(OCc2ccc(Cl)cc2Cl)cc1 | -0.91 | x | x | 100* | x | i
CC1=CSC2=NC(=O)/C(=C\c3cccn3-c3ccc([N+](=O)[O-])cc3)C(=N)N12 | 0.63 | 45 | -27 | 60* | 47 | i
COC(=O)c1ccc(NC(=O)CCN2CCN(c3ccccc3)CC2)cc1 | -0.38 | 87 | x | 26 | 90 | +
COc1ccc(N2C(S)=C(C#N)C(=O)NC2c2ccc(OC)c(OC)c2)cc1 (centres undefined) | 0.36 | x | x | -7 | x | i
Cc1c(-c2ccc(Br)cc2)nc2ccccn12 | -0.44 | 79 | x | 27 | 77 | i
Cc1nnc(SCC(=O)NC23CC4CC(CC(C4)C2)C3)s1 | 0.74 | x | x | 0 | x | i
c1ccc2sc(NC3=NCN(CCN4CCOCC4)CN3)nc2c1 | -0.05 | x | -133 | 84* | x | i
O=C(C1CCCC1)N1CCN=C1SCc1cccc([N+](=O)[O-])c1 | x | x | 45 | 12 | x | i
Cc1cccc(-n2c(O)c(C=Nc3ccc(O)cc3)c3ccccc3c2=O)n1 | -0.35 | 88 | 7 | 3 | 82 | i
O=C(/C=C/c1ccco1)Nc1scc(-c2ccccc2)c1C(=O)O | 0.36 | x | x | x | x | x
Cn1c(=S)n(C)c2ccccc21 | x | x | 42 | -4 | x | i
Brc1ccc(CNc2cc3c(cc2Br)OCCO3)cc1 | -0.15 | x | x | -3 | x | i
COc1cccc(CN2CCN(Cc3ccc(O)cc3)CC2CCO)c1 (centres undefined) | -0.29 | x | -41 | 69* | x | i
CNC(=O)C1C(=S)NC(N)=C(C#N)C1c1ccccc1 (centres undefined) | 0.93 | 0.5* | 2 | 3 | 1.0* | i
CCOc1ncccc1C(=O)NCc1ccccc1 | u | 84 | 14 | 54* | 99 | i
CN1CCC(N(C)CC(=O)Nc2ccc3c(c2)OC(F)(F)O3)CC1 | 0.75 | x | x | x | x | x
CC(C)c1ccccc1NC(=O)c1cccc(NC(=O)c2ccccc2)c1 | -1.1 | 91 | -52 | 91* | 91 | i
Cc1ccc(Oc2ccc(NC(=O)CSc3n[nH]c(N)n3)cc2)cc1 | -0.03 | 83 | 22 | 59* | 82 | i
Cc1nn(C)cc1CN1CCCC(C(=O)c2ccc(-c3ccccc3)cc2)C1 (centres undefined) | -1.1 | x | x | 90* | x | i
CCOc1cc(C(c2c(C)[nH][nH]c2=O)c2c(C)[nH][nH]c2=O)ccc1OC(=O)c1cccc([N+](=O)[O-])c1 | -0.58 | 100 | 30 | 25 | 101 | i
COc1ccc(C(=O)Oc2c(CN3CCOCC3)cc(Cl)c3cccnc23)cc1 | x | 4.9* | -21 | 97* | 3.1* | i
O=C(Nc1ccc2c(c1)OCO2)NC1CCN(Cc2ccccc2)CC1 | 0.33 | 70 | -19 | 78* | 81 | i
Cc1ccc(C(C(=O)Nc2ccc3c(c2)OCO3)N(C)C(=O)/C=C\c2ccc3c(c2)OCO3)cc1 (centres undefined) | 0.12 | 90 | 13 | 87* | 92 | i
CCCCOc1ccc(CN2CCC(O)CC2)cc1 | 0.87 | 103 | 64 | 91* | 100 | i
Cc1ccn2c(Nc3ccccc3)c(-c3ccccn3)nc2c1 | x | x | 25 | 101* | x | i
SMILES | Ins promoter up | HCT116 bCat-KO | Insulin prom inh | Lmaj promast | HCT116 PTEN-null | Autophagy mod
COc1ccc(/C=C2\Sc3ccc(C(=O)N4CCc5ccccc5C4)cc3N(C)C2=O)cc1 | -0.07 | 86 | -16 | -4 | 84 | i
Cc1cccc(Nc2ncnc3ccccc23)c1 | 0 | 97 | 47 | 88* | 98 | i
CCN(CC)S(=O)(=O)c1ccc(C(=O)Nc2cc3oc4ccccc4c3cc2OC)cc1 | -0.61 | 81 | -8 | -2 | 82 | +
COc1cc(CNCCO)cc(Br)c1OCc1cccs1 | x | 76 | 4 | 88* | 78 | i
CCOc1cc(C)c(S(=O)(=O)Nc2ccc3cn[nH]c3c2)cc1C | 4.2* | 23 | x | 39 | 26 | i
COc1ccc(CC(=O)NNC(=O)CSc2nnc(C)n2-c2ccccc2)cc1 | 0 | 93 | 23 | 2 | 111 | i
Cc1cccc(Cn2cnc3c(nnn3Cc3ccc(F)cc3)c2=O)c1 | x | 73 | -43 | 1 | 73 | i
Cc1cccc(Nc2nnc(SCC(=O)NC(=O)Nc3ccc4c(c3)OCCO4)s2)c1 | 0.25 | 0.6* | -19 | 28 | 0.8* | i
CCN(CC)CCn1c(=N)n(CC(O)COc2cccc(C)c2)c2ccccc21 (centres undefined) | -0.27 | x | x | 100* | x | i
Cc1ccc(S(=O)(=O)Nc2c(C)n(C)n(-c3ccccc3)c2=O)cc1C(=O)NCc1ccccn1 | x | 86 | -143 | -3 | 100 | i
Cc1ccc(C)c(N2CCN(C(=S)Nc3ccc4nc(N5CCN(C)CC5)cc(C)c4c3)CC2)c1 | -0.96 | x | -50 | 14 | x | i
CC1CCCCN1C(=O)CSc1nnc(-c2cccnc2)n1C1CCCCC1 (centres undefined) | x | 93 | -281 | -4 | 96 | i
COc1ccc(N2CCN(C(CNC(=O)C3CCCCC3)c3cccnc3)CC2)cc1 (centres undefined) | -0.55 | 95 | -50 | 87* | 90 | i
CCOC(=O)c1c(C)oc2c1c(C=NCC1CCCO1)c(O)c1ccccc12 (centres undefined) | 0.09 | 70 | 0 | 98* | 70 | i
CC1CCN(S(=O)(=O)c2ccc(NC(=O)CN3CCCC(C)C3)cc2)CC1 (centres undefined) | x | 25 | x | 89* | 34 | i
Cc1ccc(-c2c(C(=O)NCc3ccccc3)oc(=O)c3ccccc23)cc1 | -0.84 | 95 | -7 | 3 | 100 | i
O=C(Nc1cscc1S(=O)(=O)c1ccc(Cl)cc1)c1ccccc1Cl | 0.51 | x | x | x | x | x
CCc1nnc(NC(=O)C2CCCN(c3nc(C)cc(C)n3)C2)s1 (centres undefined) | 0.52 | 110 | x | -10 | 116 | i
Cc1snc(S(=O)(=O)/C(C#N)=N/Nc2cccc(C(F)(F)F)c2)c1C#N | 0.32 | 110 | 75* | -9 | 93 | i
CN1CCN(c2nc3ccccc3nc2C(C#N)C(=O)OC2CCCCC2)CC1 (centres undefined) | -2.2 | 52 | x | 90* | 50 | i
CC(C)Oc1ccc(Nc2ncnc3ccccc23)cc1 | -1.2 | x | x | 56* | x | i
[O-][n+]1onc2c1CCc1c-2nn(-c2ccccc2Cl)[n+]1[O-] | -1.4 | 2.5* | x | 17 | 2.0* | i
Cn1cc(/C=C2\SC(=O)N(c3ccccc3)C2=O)c2ccccc21 | -0.43 | 54 | x | -5 | 57 | +
CCCCN(C(=O)NC(=O)C1=C(N2CCOCC2)/C(=C/c2ccccc2)CC1)S(C)(=O)=O | 0.03 | 87 | 8 | 1 | 88 | i
C=CCNC(=S)N/N=C/c1ccc(C(C)(C)C)cc1 | 0 | x | x | 18 | x | i
O=[N+]([O-])/C=C/c1c(OCc2ccccc2)ccc2ccccc12 | x | 1.9* | 43 | 100* | 2.5* | i
Cc1ccc(S(=O)(=O)N2CCCCC2)cc1NC(=O)C1CC(=O)N(Cc2ccccc2)C1 (centres undefined) | x | 87 | -3 | 53* | 85 | i
CC(=O)Nc1ccc(N=Cc2nc(-c3ccc(C)cc3)oc2O)cc1 | 0.35 | 84 | -43 | 8 | 88 | i
